Results from PubChem BioAssay.
Values joined by “and” are separate entries in the source; they are usually repeats but may differ in a detail not shown here. Equal values may be shown once. Active and inactive are the calls of the source. Unless noted, no stated cut-off is given here; in the data, active means inhibition above about 80%; inactive means the rest.

What was measured:
[1] = molecular target: 6-phosphogluconate dehydrogenase, decarboxylating (Homo sapiens) (UniProt P52209); test: inhibition of human phosphogluconate dehydrogenase – biochemical, recombinant enzyme, NADPH absorbance, primary screen (AID 1159550;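 active means at least 20% inhibition of 6-phosphogluconate dehydrogenase activity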); details: recombinant 6PGD, NADPH absorbance 341 nm; at 10 µM; stronger effect = higher value
6-phosphogluconate dehydrogenase, decarboxylating (Homo sapiens), sequence (P52209 whole entry, looked up): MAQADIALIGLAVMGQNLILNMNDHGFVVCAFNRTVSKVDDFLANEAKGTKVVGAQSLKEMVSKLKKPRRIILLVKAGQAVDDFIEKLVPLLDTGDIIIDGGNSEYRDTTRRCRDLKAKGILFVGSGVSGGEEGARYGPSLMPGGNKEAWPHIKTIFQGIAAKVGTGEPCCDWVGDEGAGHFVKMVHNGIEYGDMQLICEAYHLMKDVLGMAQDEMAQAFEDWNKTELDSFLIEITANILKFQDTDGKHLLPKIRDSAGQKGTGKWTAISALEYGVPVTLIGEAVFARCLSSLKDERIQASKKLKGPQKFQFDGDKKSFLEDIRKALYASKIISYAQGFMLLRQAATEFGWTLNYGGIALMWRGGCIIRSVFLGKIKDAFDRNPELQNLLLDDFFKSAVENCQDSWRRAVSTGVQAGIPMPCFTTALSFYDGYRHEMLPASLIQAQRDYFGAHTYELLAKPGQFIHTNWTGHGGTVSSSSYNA

[2] = viability loss with induced miR-34 in A549 – imaging, A549 dox-inducible miR-34, nuclei and caspase counts, primary screen (AID 1347080;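 active means compounds whose cell count with miR-34 switched on is under 0.7 times the count with it off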); details: A549 miR-34 inducible, Hoechst nuclei count, 48 h
[3] = MELAS cybrid and Rieske KO viability enhancers – cell-based, MELAS cybrids, Rieske KO mouse fibroblasts, CellTiter-Glo, primary screen (AID 1508586;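 active means mean z-score across replicates of 1.96 or higher in either the MELAS or the Rieske mutant cell line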;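 further: z relative to plate mean and SD of compound and empty wells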); details: low glucose
[4] = galactose survival enhancers in mitochondrial complex I cybrids – cell-based, galactose medium, ATP luminescence, primary screen (AID 1645843;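 active means z-score of at least 1.8 in each of two replicates, scored against plate mean and spread of sample wells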;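 further: positive z means more ATP and so rescue of galactose-driven cybrid death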); details: complex I mutant cybrid cells, 72 h, stronger effect = higher value
[5] = growth inhibition, single agent or in combination, cell-based, chromothripsis tumors, cisplatin or BGB combos (AID 1671449); details: LFS_MB_P medulloblastoma cells;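 further: cells exposed for 96 hours; 0% = vehicle DMSO and 100% = killing by high DMSO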
[6] = growth inhibition, single agent and combos, cell-based, chromothripsis tumors, cisplatin or BGB combos (AID 1671450); details: HDN33 neuroblastoma cells, stronger effect = higher value;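 further: cells exposed to compound for four days; 0% = vehicle DMSO and 100% = cell killing by high DMSO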
[7] = growth inhibition, single agents and combos, ICB984, cell-based, cisplatin or BGB combos, synergistic combos for chromothripsis tumors (AID 1671451; call rule not given here;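 further: cells exposed for 96 hours before readout; 0% = vehicle DMSO and 100% = killing by high DMSO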); details: ICB984 medulloblastoma cells, drug combinations, stronger effect = higher value
[8] = growth inhibition, single agents and combos, LFS_MB_1R, cell-based, cisplatin or BGB combos, synergistic combos for chromothripsis tumors (AID 1671452); details: LFS_MB_1R medulloblastoma cells, stronger effect = higher value;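 further: cells exposed for 96 hours before readout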
[9] = growth inhibition, single agents and combos, HTB85, cell-based, BGB or cisplatin IC20 combos, synergistic combos for chromothripsis tumors (AID 1671453); details: HTB85 osteosarcoma cells, drug combinations, stronger effect = higher value;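 further: cells exposed for 96 hours before readout; 0% = vehicle DMSO and 100% = high DMSO killing control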
[10] = measured here: combination with BGB IC40, at 0.05 µM

In the case of COC1C(OC(N)=O)C(O)C(Oc2ccc3c(O)c(NC(=O)c4ccc(O)c(CC=C(C)C)c4)c(=O)oc3c2C)OC1(C)C (stereo not drawn), the inhibition [1] is reported as -15.7% (inactive), the fold change ([2]; stronger effect = lower value, cell number ratio, induced over uninduced) is reported as 0.913 (inactive) and 0.926 (inactive) and the fold change ([2]; measured here: relative caspase fold change +Dox/-Dox) is reported as 2.12 and 1.18. For the same compound, the cell count ([2]; measured here: total cells with miR-34 induction, stronger effect = lower value) was 9290 and 8980, the cell count ([2]; measured here: total cells without miR-34 induction) was 10200 and 9700 and the z-score ([3]; MELAS cybrid survival, CellTiter-Glo 48 h, stronger effect = higher value) was -0.751 (inactive) and -0.28 (inactive). The z-score ([3]; Rieske KO mouse fibroblast survival, CellTiter-Glo 72 h) was -1.31 and -0.896, the z-score [4] was 0.215 (inactive) and the inhibition ([5]; at 0.5 µM, stronger effect = higher value) was -3.51% (inactive). For the same compound, the inhibition ([5]; measured here: combination with BGB IC20, at 0.005 µM) was -14%, the inhibition ([5]; measured here: combination with BGB IC40, at 0.005 µM) was -18.4% and the inhibition [5, 10] was -8.09%. The inhibition ([5]; measured here: combination with cisplatin, at 0.5 µM, stronger effect = higher value) was -1.03%, the inhibition ([5]; measured here: combination with cisplatin, at 5 µM, stronger effect = higher value) was -41% and the inhibition ([6]; BGB combo, at 5 µM) was -12%. For the same compound, the inhibition ([6]; at 0.5 µM) was -8.11% (inactive), the inhibition ([6]; cisplatin combo, at 5 µM) was 0.721% and the inhibition ([6]; measured here: with BGB IC20 combination, at 0.5 µM) was 3.35%. It also gave an inhibition ([6]; measured here: with cisplatin IC20 combination, at 0.5 µM) of 2.19%, an inhibition ([6]; single agent, at 5 µM) of -35.9% and an inhibition ([7]; BGB IC20 combo, at 0.005 µM) of -23.7%. For the same compound, the inhibition ([7]; BGB IC40 combo, at 0.005 µM) was -54.1%, the inhibition ([7]; BGB IC40 combo, at 0.05 µM) was -30.8% and the inhibition ([7]; at 0.5 µM) was -1.24% (inactive). For the same compound, the inhibition ([7]; cisplatin combo, at 0.05 µM) was -30.8%, the inhibition ([7]; cisplatin combo, at 0.5 µM) was -1.05% and the inhibition ([7]; cisplatin combo, at 5 µM) was -22.8%. The inhibition ([7]; measured here: 5 uM single agent, at 5 µM) was -16.3%, the inhibition ([8]; at 0.5 µM) was -15% (inactive) and the inhibition [8, 10] was -15.8%. The inhibition ([8]; measured here: combination with cisplatin, at 0.5 µM) was 17.7%, the inhibition ([8]; measured here: combination with cisplatin, at 5 µM) was -65.5% and the inhibition ([9]; at 0.5 µM) was -17.6% (inactive). It also gave an inhibition ([9]; measured here: with BGB IC20, at 0.5 µM) of -24%, an inhibition ([9]; measured here: with BGB IC20, at 5 µM) of 20.3% and an inhibition ([9]; measured here: with cisplatin IC20, at 0.5 µM) of -30.3%. The inhibition ([9]; measured here: with cisplatin IC20, at 5 µM) was -20.2% and the inhibition ([9]; single agent, at 5 µM) was -19%.
